Compound activity as filed in PubChem BioAssay.
This excerpt belongs to a sample that is enriched for hits.
ClpP mod: qHTS Assay for Activators of ClpP | Potency, µM (doses to about 57.5 µM) | purified B. subtilis ClpP, FRET peptide cleavage, 20 min | ATP-dependent Clp protease proteolytic subunit (Bacillus subtilis (strain 168)), P80244 | 1.9% of 340,000 active; active = well fitted falling curve with a large enough effect; inconclusive = small, poorly fitted or top-dose-only effect; inactive = no such curve, though single readings can be large or run the other way; also: the source files actives as falling curves though it sought activators and does not explain the sign; nearly all actives have a fitted effect of over 65% in size
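Purified B. subtilis ClpP, 10 microg/mL final in Tris/HCl pH8 with KCl, BSA, glycerol and Tween-20, cleaved an Abz/nitrotyrosine-quenched decapeptide. Fluorescence (ex 320, em 430) was read at 0 and 20 min at room temperature. Delta was normalized to 5.8 microM ADEP and DMSO/no-enzyme controls.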
GALK inh: galactokinase (human) inhibition. Purified GALK, Kinase-Glo residual ATP luminescence. P51570. 0.007% of 270,000 active. Potency, µM (highest dose often 57.5 µM), most hits filed as inhibitors. AID 1868
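The enzyme phosphorylates galactose (100 uM) using ATP (35 uM); inhibition is detected as higher residual ATP, quantified by bioluminescence after 1 h reaction at room temperature, pH 8.0.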
USP2a inh: blocks human ubiquitin-specific protease USP2a; O75604; USP2 core, Ub-CHOP2 coupled fluorogenic reporter, 485/531; Potency, µM (titrated, usually from 38.3 µM), most hits filed as inhibitors; 0.01% of 330,000 active
Target sequence (O75604 whole entry, looked up): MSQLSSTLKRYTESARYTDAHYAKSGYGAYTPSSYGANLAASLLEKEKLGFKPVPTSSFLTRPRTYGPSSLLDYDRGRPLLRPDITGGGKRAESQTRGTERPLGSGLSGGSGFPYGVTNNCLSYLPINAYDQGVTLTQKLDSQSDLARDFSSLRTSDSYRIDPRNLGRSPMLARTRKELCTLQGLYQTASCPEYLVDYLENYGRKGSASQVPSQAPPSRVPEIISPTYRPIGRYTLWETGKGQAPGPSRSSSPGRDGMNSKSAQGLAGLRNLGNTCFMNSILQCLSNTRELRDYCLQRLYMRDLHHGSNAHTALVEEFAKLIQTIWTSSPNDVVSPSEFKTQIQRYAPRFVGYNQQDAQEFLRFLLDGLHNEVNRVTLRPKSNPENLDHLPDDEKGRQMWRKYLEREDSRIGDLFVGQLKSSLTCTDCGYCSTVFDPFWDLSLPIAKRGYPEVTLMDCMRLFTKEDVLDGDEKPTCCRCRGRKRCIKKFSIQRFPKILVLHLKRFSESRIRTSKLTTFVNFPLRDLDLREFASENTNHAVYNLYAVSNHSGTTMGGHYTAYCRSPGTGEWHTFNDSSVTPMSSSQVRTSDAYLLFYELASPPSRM
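Cell-free coupled assay: 10nM USP2 core preincubated 30min RT with compound in Tris-HCl pH 8.0/CaCl2/CHAPS buffer, then 25nM Ub-CHOP2 and 25nM reporter substrate; fluorescence (Ex 485/Em 531) read after 60min RT, normalized to NEM inhibition, concentration-response curves fitted.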
Eya2 inh: Eya2 (human) phosphatase inhibition | O00167 | recombinant Eya2, OMFP fluorescence dephosphorylation (OMFP is methylfluorescein phosphate) | Potency, µM (doses to about 76.9 µM), usual class: inhibitors | 0.006% of 330,000 active | AID 488837
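Eya2 (0.2 uM) preincubated 10 min at ambient with compound, then OMFP substrate added at 50 uM; 10 min reaction in 50 mM HEPES pH 7.5, 50 mM NaCl, 5 uM MgCl2, 0.05% BSA, 1 mM DTT. Fluorescence read at Ex 485/Em 525 nm.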
Hits are given with their value; n = inactive; u = inconclusive; x = no result given. Unless noted, calls follow the shape of the dose curve; as a rule, active = well fitted inhibition curve with a large enough effect; inconclusive = small, poorly fitted or top-dose-only effect, or effect the other way; inactive = flat fitted curve, though single readings scatter.

SMILES	ClpP mod	GALK inh	USP2a inh	Eya2 inh
OCCCCNc1cccc2ccccc12	15.8µM	n	n	n
CC(C)Nc1nc(Cl)nc(NCCOc2ccccc2)n1	x	n	n	n
COc1ccc2[nH]c(=O)c(CNc3ccccc3)cc2c1	16µM	n	n	n
COc1ccc(C(=O)N2CCCC(c3nc(-c4ccc(OC)c(OC)c4)no3)C2)c(OC)c1 (stereo not given)	28µM	n	n	n
CCOC(=O)c1cnn(-c2nc(-c3ccc(C)cc3)cs2)c1C(F)(F)F	32µM	n	n	n
C=CCn1c(N)c(C(=O)OCCC)c2nc3ccccc3nc21	u	n	n	n
O=c1[nH]c2cc3c(cc2cc1CN(CCO)S(=O)(=O)c1ccccc1Cl)OCCO3	28µM	n	n	n
COC(=O)C1=NN[C@H](C(=O)OC)[C@H]1c1ccccc1	n	n	n	n
Cc1ccc(C)c(OCC(=O)O/N=C(\N)c2ccccn2)c1	n	n	n	n
CC(C)c1cc(-c2cc(C(=O)NCc3ccccc3)on2)nc(NCC2CC2)n1	32µM	n	n	n
O=C(NCc1ccc(Cl)cc1)c1ccc2c(c1)NC(=O)C(CS(=O)(=O)Cc1ccc(F)cc1Cl)N2 (stereo not given)	n	x	x	x
CC(=NCc1ccccc1)c1ccc(O)cc1O	n	x	x	x
O=S(=O)(c1ccc2c(c1)OCCO2)N1CCN(S(=O)(=O)c2c(F)cc(F)cc2F)CC1	x	x	n	n
Cc1cc2oc(=O)c3c(c2cc1OCc1nn[nH]n1)CCCC3	25.1µM	n	n	n
COc1nc(-c2ccccc2)cc(C(F)(F)F)n1	n	n	x	x
CCC(=O)Nc1cccc(-c2nnc(-c3cccc(NC(=O)CC)c3)o2)c1	n	n	n	n
CSc1nc2nc(C(F)(F)F)cc(-c3ccccc3)n2n1	32µM	n	n	n
Cc1ccc(-n2nc(CO)c(C(=O)NCCO)n2)cc1	8.9µM	x	x	x
CCOc1c(Cl)cc(CNCC(C)C)cc1Cl	n	x	x	x
COc1ccc(/C=N/c2c(-c3ccco3)nc3ccccn23)cc1OC	28µM	n	n	n
COCCCNC(=O)Cn1c(=O)n(-c2ccc(C)c(C)c2)c(=O)c2c3c(sc21)CCCCC3	n	x	x	x
C1=C(c2ccc(-c3ccccc3)cc2)Nc2ncnn2C1c1ccco1 (stereo not given)	16µM	n	u	u
COc1cccc(C(=O)Nc2nnc(CCS(=O)(=O)c3ccc(C)cc3)s2)c1	n	n	n	n
CC(C)(C)c1ccc(-c2nc(C#N)c(NCc3cccnc3)o2)cc1	31.6µM	n	n	n
CC(C)(C)C1=CC(=Nc2ccccc2N)C=C(C(C)(C)C)C1=O	n	n	n	n
SMILES	ClpP mod	GALK inh	USP2a inh	Eya2 inh
COc1ccc(OC)c(CN2CCCC(CCC(=O)N(C)CCc3ccccn3)C2)c1 (stereo not given)	n	n	n	n
CN(C)c1ccc(/C=C/c2c(Cl)cnc3ccccc23)cc1	n	x	x	x
Cc1c(NC(=O)COC(=O)c2ccc[nH]c2=O)c(=O)n(-c2ccccc2)n1C	18µM	n	n	n
CS(=O)(=O)N1CCN(c2ccccc2NC(=O)c2ccc(-c3ccc(Br)cc3)o2)CC1	32µM	n	n	n
Cc1ccc(NCCC(=O)c2cccc([N+](=O)[O-])c2)c(C)c1	n	n	n	n
Cc1ccc(CN(C(=O)COc2c(C)cccc2C)C2CCS(=O)(=O)C2)o1 (stereo not given)	n	x	x	x
CCC(c1nnc(SCC(=O)Nc2cccc(S(N)(=O)=O)c2)n1Cc1ccccc1)N(C)C (stereo not given)	n	n	n	n
Cc1c(NC(=O)COC(=O)c2cc(-c3ccc(-c4ccccc4)cc3)nc3ccccc23)c(=O)n(-c2ccccc2)n1C	10µM	x	n	n
COc1cccc2sc(NNC(=O)C3=COCCO3)nc12	35µM	n	n	n
Brc1ccc(C2=CC(c3cccs3)n3ncnc3N2)cc1 (stereo not given)	32µM	n	u	u
CCOC(=O)C1=C(CC)Nc2ccccc2N=C1NC(=O)Nc1ccc(Cl)c(Cl)c1	n	n	n	n
O=C(NCc1ccc2c(c1)OCO2)c1ccc2c(c1)C(=O)N(Cc1cccnc1)C2=O	18µM	n	n	n
Cc1ccc(CCNC(=O)c2nn(C)c3c2CSc2ccccc2-3)cc1	n	x	x	x
O=C(NCCOc1ccccc1)C1=CC=CN2CCS(=O)(=O)N=C12	31.6µM	x	n	n
N#Cc1c2c(c(NCc3cccnc3)n3c1nc1ccccc13)CCC2	32µM	n	n	n
CC(C)n1cc2c(c1-c1ccccc1Cl)c(=O)n(C)c(=O)n2C	n	x	x	x
